Shown are actives, neighbours in structure and some others; about 1.5% of the full set was active somewhere.
eLon inh – inhibitors of E. coli Lon protease, primary screen, biochemical, fluorescence polarization; AID 602123, 2011; hit rate 0.42% among 360,000; inhibition, % at 7.94 µM; P0A9M0; purified E. coli Lon protease; in the data active = inhibition above about 13%, passing the limit was not always enough;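 also: 0% = enzyme with probe and DMSO and 100% = no enzyme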
EBV gp42 block – Epstein-Barr virus gp42 inhibitors, primary screen, biochemical, uHTS, fluorescence polarization; Fluorescence polarization binding assay, mP read-out; AID 1085, 2008; inhibition, % (tested at 21.74 µM); hit rate 0.42% among 220,000; in the data active = inhibition above about 50%
Target sequence (Q1HVG2 whole entry, looked up): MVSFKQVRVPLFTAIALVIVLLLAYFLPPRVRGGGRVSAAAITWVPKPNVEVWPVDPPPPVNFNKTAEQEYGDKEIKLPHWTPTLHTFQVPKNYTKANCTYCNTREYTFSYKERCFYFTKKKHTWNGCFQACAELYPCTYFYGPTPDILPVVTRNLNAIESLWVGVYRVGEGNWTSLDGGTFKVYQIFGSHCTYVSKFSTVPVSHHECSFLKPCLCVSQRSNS
GLD-1 TGE inh – GLD-1/TGE RNA complex disruptors, primary screen, biochemical, fluorescence polarization | Female germline-specific tumor suppressor gld-1 (Caenorhabditis elegans), Q17339 | purified GLD-1 + fluorescein TGE RNA | inhibition, % at 5.96 µM | hit rate 0.44% among 320,000;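 active = percent inhibition above a per-plate cutoff, the plate mean of test compounds plus 3 SD, cut at about 30% in these data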;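 also: 0% = DMSO wells with GLD-1 and probe and 100% = wells lacking GLD-1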
MCL1 BIM primary – inhibitors of MCL1 binding to BIM-BH3, primary screen, biochemical, fluorescence polarization; Induced myeloid leukemia cell differentiation protein Mcl-1 (Homo sapiens), Q07820; GST-MCL1 / FITC-Bim-BH3 fluorescence polarization; inhibition, % at 10.9 µM; hit rate 0.68% among 320,000; AID 2057, 2009;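 active = inhibition above the mean inhibition of all tested compounds plus 3 SD, set per campaign, cut at about 40% in these data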;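 also: 0% = DMSO wells and 100% = unlabeled Bim-BH3 peptide control; higher means more loss of mP so more displacement of Bim peptide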
Target sequence (Q07820 whole entry, looked up): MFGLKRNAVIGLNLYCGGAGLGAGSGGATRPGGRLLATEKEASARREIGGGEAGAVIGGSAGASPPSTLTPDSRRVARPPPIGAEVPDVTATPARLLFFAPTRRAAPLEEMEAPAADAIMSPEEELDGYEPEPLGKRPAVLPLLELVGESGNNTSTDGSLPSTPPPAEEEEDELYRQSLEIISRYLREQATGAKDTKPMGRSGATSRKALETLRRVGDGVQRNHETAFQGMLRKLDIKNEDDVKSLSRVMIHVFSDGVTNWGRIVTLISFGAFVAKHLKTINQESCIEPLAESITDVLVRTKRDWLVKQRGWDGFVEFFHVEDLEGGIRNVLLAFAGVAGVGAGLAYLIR
MEX-5 binding – MEX-5 zinc finger RNA-binding disruptors – biochemical, C. elegans, fluorescence polarization, MLPCN library, primary screen; Zinc finger protein mex-5 (Caenorhabditis elegans), Q9XUB2; MEX-5/FITC-TCR2 RNA binding; active compounds read low; activity score (negative = inhibition of binding), % at 10 µM; hit rate 0.38% among 300,000; AID 1832, 2009;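 active = inhibition past about -25% in most replicates, and total fluorescence under double the plate's negative control median, limit read from the data; inconclusive = replicates evenly split on the limit, or fluorescence at least double controls; inactive = too little inhibition in most replicates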;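 also: 0% = DMSO and -100% = 5 µM competing unlabeled TCR2 RNA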
BCLXL inh – inhibitors of human Bcl-xL, primary screen, biochemical, fluorescence polarization, HTS. AID 2129, 2009. Bcl-2-like protein 1 (Homo sapiens), Q07817. inhibition, % at 10.9 µM. hit rate 0.7% among 320,000. GST-Bcl-xL / FITC-Bim BH3 peptide fluorescence polarization;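 active = inhibition above the mean of all tested compounds plus 3 SD, cutoff set per campaign, cut at about 30% in these data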;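 also: 0% = DMSO wells and 100% = unlabeled Bim-BH3 peptide competitor; inhibitors lower millipolarization by displacing the labeled peptide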
E coli Lon conf – E. coli Lon protease inhibitor retest, confirmation, biochemical, fluorescence polarization; shares compounds with eLon inh; purified E. coli Lon; inhibition, % at 7.94 µM; hit rate 31% among 1,400; in the data active = inhibition above about 16%;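 also: 0% = enzyme with probe and DMSO and 100% = no enzyme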
An asterisk follows results filed as active.

`CCOC(=O)[C@H]1[C@H]2COc3ccc(Br)cc3[C@@H]2N2C(=O)CN(Cc3ccc(F)cc3)C(=O)[C@@]12C` gave eLon inh -10.6, GLD-1 TGE inh 0.5, MCL1 BIM primary 0.4 and BCLXL inh -2.2.
`CCOc1ccccc1NC(=O)Nc1ccc(OC)nc1` gave eLon inh 22.1*, MEX-5 binding inconclusive and E coli Lon conf 16.4*.
Cn1c(=O)c2c(nc3n2CC(O)CN3c2ccc(O)cc2)n(C)c1=O (stereo unspecified) was read as eLon inh 3.0, GLD-1 TGE inh -1.2, MCL1 BIM primary 11.8, MEX-5 binding -2.3 and BCLXL inh 4.2.
`CCN(CC)S(=O)(=O)c1ccc(C(=O)NCc2cccs2)cc1` gave eLon inh 18.9*, EBV gp42 block 1.0, GLD-1 TGE inh 2.5, MCL1 BIM primary -0.2, MEX-5 binding -2.5, BCLXL inh -1.0 and E coli Lon conf 1.2.
`C/C(=N\N1CCN(c2ccccc2)CC1)c1ccc(O)cc1` gave eLon inh -3.7 and MEX-5 binding 1.7.
Screening Cc1cc(Br)ccc1OCC(=O)NNC(=O)c1cnccn1 returned eLon inh 70.8*, EBV gp42 block -14.6, GLD-1 TGE inh -4.1, MCL1 BIM primary 10.6, MEX-5 binding -7.5, BCLXL inh 2.4 and E coli Lon conf -7.3.
`COc1cc(/C=N/NC(=O)c2ccncc2)ccc1OC(=O)c1cccc(Br)c1` gave eLon inh 0.7, GLD-1 TGE inh -4.6, MCL1 BIM primary 3.4, MEX-5 binding -2.9 and BCLXL inh 0.3.
For COC(=O)c1ccccc1NC(=O)N[C@@H](C)C(=O)OC the results were eLon inh 16.3*, EBV gp42 block 3.9, GLD-1 TGE inh 4.1, MCL1 BIM primary 9.9, MEX-5 binding 2.4, BCLXL inh 3.1 and E coli Lon conf 0.7.
For O=c1c(-c2cc3ccccc3o2)[n+]([O-])c2ccccc2n1OCc1ccccn1 the results were eLon inh 20.1*, EBV gp42 block 46.1, GLD-1 TGE inh 27.7, MCL1 BIM primary 11.0, MEX-5 binding -3.5, BCLXL inh 10.9 and E coli Lon conf 7.8.
For Cc1c(C(=O)N2CCN(S(=O)(=O)c3ccccc3)CC2)oc2ccc(Br)cc12 the results were eLon inh 34.8*, GLD-1 TGE inh 1.9 and E coli Lon conf -31.2.
`Clc1cccc(-c2nc3ccc(Cl)cn3c2Cc2ccsc2)c1` gave eLon inh 19.6* and E coli Lon conf 112.7*.
Screening CCCC1C2CN(C(C)C)CC=C2C(C#N)=C(N)C1(C#N)C#N (stereo unspecified) returned eLon inh 59.2*, EBV gp42 block 69.2*, GLD-1 TGE inh 131.7*, MCL1 BIM primary 180.2*, MEX-5 binding -74.9*, BCLXL inh 161.3* and E coli Lon conf 18.4*.
CCCCOC(=O)Nc1cc(C)c(Cl)cc1OC was read as eLon inh 33.6*, EBV gp42 block -9.2, GLD-1 TGE inh 0.0, MCL1 BIM primary 2.1, MEX-5 binding 3.4, BCLXL inh 2.2 and E coli Lon conf -0.3.
O=C1C(NS(=O)(=O)c2ccccc2)=C(N2CCN(c3ccc(F)cc3)CC2)C(=O)c2ccccc21 was read as eLon inh -2.1, EBV gp42 block 15.3, GLD-1 TGE inh 5.0, MCL1 BIM primary 5.6, MEX-5 binding -1.0 and BCLXL inh 9.7.
`NC(=O)CN1CCN(CCN2C(=O)c3cccc4cccc(c34)C2=O)CC1` gave eLon inh 8.5, GLD-1 TGE inh 12.9, MCL1 BIM primary 11.9, MEX-5 binding 0.6 and BCLXL inh 12.1.
CC(=O)N1CCN(Cc2cc(=O)oc3cc(C)cc(C)c23)CC1 was read as eLon inh -4.4.
O=C1c2cccc3c(O)ccc(c23)C(=O)N1Cc1ccco1 was read as eLon inh active, EBV gp42 block 171.9*, MEX-5 binding inconclusive and E coli Lon conf active.
Screening CCCc1nc2ccc(Cl)cn2c1Cc1ccsc1 returned eLon inh 25.0* and E coli Lon conf 6.5.
`CSCCC(NC(=O)c1ccc(Cl)cc1)C(=O)OCC(=O)Nc1ccc(C#N)cc1` (stereo unspecified) gave eLon inh 35.4*, EBV gp42 block 8.1, GLD-1 TGE inh 7.2, MCL1 BIM primary 0.2, BCLXL inh 0.7 and E coli Lon conf 0.7.
For Cc1ccc(S(=O)(=O)c2nc(-c3ccccc3)oc2N2CCCC2)cc1 the results were eLon inh -1.2, GLD-1 TGE inh -0.6, MCL1 BIM primary 29.1 and BCLXL inh 7.9.
O=C1CCc2cc(Br)ccc2O1 was read as eLon inh 3.7.
For Nc1nnc2cc(Br)ccc2n1 the results were eLon inh 65.9* and E coli Lon conf 32.9*.
`CSc1cccc(NC(=O)c2ccc(NC3=NC4CS(=O)(=O)CC4S3)cc2)c1` (stereo unspecified) gave eLon inh -6.5, GLD-1 TGE inh -4.5, MCL1 BIM primary 6.4, MEX-5 binding -2.2 and BCLXL inh 1.0.
For c1ccc(CSc2nnnn2-c2ccc3c(c2)OCCO3)nc1 the results were eLon inh 30.5*, EBV gp42 block -11.2, GLD-1 TGE inh 1.1, MCL1 BIM primary 1.0, MEX-5 binding -0.6, BCLXL inh -3.9 and E coli Lon conf -3.9.
NC(=O)c1ccc(NC(=O)COC(=O)/C=C/c2ccc(Br)o2)cc1 was read as eLon inh -10.3 and GLD-1 TGE inh 4.9.
For CC(=O)N(c1ccc2oc(=O)sc2c1)S(=O)(=O)c1ccccc1 the results were eLon inh 7.9, EBV gp42 block -7.0, GLD-1 TGE inh 4.8, MCL1 BIM primary 25.8, MEX-5 binding -0.7 and BCLXL inh 14.8.
Screening CCOC(=O)N1CCN(C(=O)CSC2=NS(=O)(=O)c3cc(F)ccc3N2)CC1 returned eLon inh -5.5, GLD-1 TGE inh 4.7, MCL1 BIM primary 8.4, MEX-5 binding -4.2 and BCLXL inh 9.1.

Screening results: PubChem, several laboratories
